Compound activity as filed in PubChem.
KKLEB cytotox = counter-screen for CF NF-kB inhibitors: cytotoxicity; 0.36% of 360,000 active; activity change (cytotoxicity), % at 5 µM; KKLEB CF airway cells viability, ATPlite luminescence, overnight; hits give low values; cells stimulated with P. aeruginosa culture filtrate;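 active = corrected activity change at or below -50% at 5 µM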
CF NFkB block = cystic fibrosis NF-kB activation inhibition. KKLEB NF-kB-GFP reporter, PAF-induced, GFP fluorescence overnight. AID 588850. 0.86% of 360,000 active. inhibition, % at 5 µM;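 active = at least 50% inhibition at 5 µM, scaled per plate between neutral and stimulator controls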;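 note: PAF is a Pseudomonas aeruginosa culture filtrate used as stimulus; plate controls were PAF-stimulated DMSO wells for no effect and unstimulated DMSO wells for full effect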
TROY signal inh = TROY signaling inhibition | 0.98% of 360,000 active | Q293 LMP1-TROYcd NF-kB luciferase reporter, 4 h | inhibition, % at 10 µM;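 active = compounds whose plate-normalised and pattern-corrected inhibition of the luciferase reporter signal at the single screening dose is 50% or more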
TWEAK-Fn14 inh = blocks TWEAK-Fn14 interaction in a reporter cell assay; TWEAK-stimulated Fn14 reporter cells, luciferase luminescence, 8 h; 2% of 360,000 active; inhibition, % at 10 µM; in the data active = inhibition above about 50%
Peg3 promoter = inhibitors of Peg3 promoter; HeLa PEG-Prom luciferase reporter, luminescence, overnight; 1.7% of 360,000 active; inhibition, % at 20 µM;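 active = inhibition of at least 50% at 20 µM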
HIF-2a block = blocks HIF-2a reporter activity | inhibition, % at 18.8 µM | 786-0 RCC cells HIF-2a reporter, luciferase luminescence, overnight | AID 624352 | 0.72% of 360,000 active;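 active = inhibition of the luminescence signal of 40% or more relative to plate controls, in a single-dose primary screen at 18.75 µM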
Numbers without * were called inactive; . = no result given. In the library only some 4% were active in any assay of this set; here they are far more common.

SMILES	KKLEB cytotox	CF NFkB block	TROY signal inh	TWEAK-Fn14 inh	Peg3 promoter	HIF-2a block
COc1ccccc1N1CCN(C(=O)CCCn2c(=S)[nH]c3ccccc3c2=O)CC1	0	-11	31	39	68*	8
CCCCn1nnnc1C1(C)CCC(=O)N1Cc1ccc(OC)cc1 (stereo not given)	.	.	-4	1	.	14
COC1C=CC=C(C)C(=O)NC2=CC(=O)C(N)=C(CC(C)CC(OC)C(O)C(C)C=C(C)C1OC(N)=O)C2=O (stereo not given)	17	64*	18	70*	64*	-45
CC(C)C(=O)c1cn(CC(=O)N2CCCc3ccccc32)c2ccccc12	-3	10	2	-10	23	11
O=C(O)[C@@H](O)[C@H](O)C(=O)O	-61*	4	7	-1	-1	2
N#Cc1ccccc1OCCn1cncn1	-28	-6	6	4	-5	-5
CCN(CC)CCN(C(=O)c1ccc2c(c1)CCCC2)c1nc2ccc(C)cc2s1	0	5	-13	12	-32	-28
COC(=O)c1c(-c2cccs2)csc1NC(=O)CN1CCOCC1	-19	11	67*	21	-104	-113
CC(C)N1CCc2c(sc(NC(=O)Cc3ccccc3)c2C(N)=O)C1	-1	-19	-3	10	11	-17
CCN(CC(=O)NCc1ccc(Cl)cc1)C(=O)CN1C(=O)NC(C)(c2ccccc2)C1=O (stereo not given)	10	11	-25	-4	8	4
COCOCCn1cc(CN2CCS(=O)(=O)N(Cc3ccc(-c4ccc(Cl)c(Cl)c4)cc3)C(C)C2=O)nn1 (stereo not given)	-13	20	41	48	93*	-38
CCC(=O)Nc1cccc(C2=NOC3(C2)C[C@@H](C(N)=O)N(C(=O)C(c2ccccc2)c2ccccc2)C3)c1 (stereo not given in full)	2	-5	0	8	1	-3
O=C(C1=C[C@@H](C2CCCCC2)C[C@@H](OCCCCO)O1)N1CCN(Cc2ccccc2)CC1	-8	16	-9	-9	3	-3
CC(C)CN(C(=O)COc1ccc2ccc(=O)oc2c1)C1CCS(=O)(=O)C1 (stereo not given)	-13	24	-12	61*	7	0
C/C(=N\NC(=S)NC1CCCCC1)c1ccccc1	0	10	54*	47	-153	-117
CC(C)(C)OC(=O)C[C@@H]1C/C=C\C[C@H](CC(=O)N(CCO)Cc2ccccc2)C(=O)N[C@@H](Cc2ccccc2)COC1=O	9	-7	-4	-11	-11	8
Cc1ccc(-c2cn3cccnc3n2)cc1NC(=O)c1c(-c2ccccc2Cl)noc1C	-6	8	5	-3	28	7
C=C1C(=O)C=C2CN(C(=O)c3ccccc3)[C@@](Cc3ccc(F)cc3)(C(=O)OC)[C@@H]12	-91*	75*	81*	105*	99*	97*
CN(C)c1nc(N)nc(-c2cccnc2)n1	15	-3	-10	7	2	-5
O=C(Cn1cnc2ccccc21)N/N=C/c1cccs1	-2	0	-6	12	5	6
c1ccc(N2CC3CCc4ccccc4C3=N2)cc1 (stereo not given)	-20	-7	-35	-26	-255	-283
COc1ccc(N2C(=S)N(C(=O)c3ccccc3)C(=Nc3ccccc3)C2=Nc2ccccc2)cc1	3	1	25	75*	-256	-77
O=C(/C=C/c1cccs1)c1ccc(N2CCOCC2)cc1	-46	13	75*	89*	-3	-181
Cn1nnnc1Sc1ncnc2scc(-c3ccccc3)c12	-24	38	33	28	49	60*
COc1ccc2[nH]c3c(c2c1)CCN1C(=O)C(CC(=O)NCCCn2ccnc2)C[C@H](C(=O)N(C(C)C)C(C)C)[C@@]31C (stereo not given in full)	-4	-15	-19	-2	-7	-1
SMILES	KKLEB cytotox	CF NFkB block	TROY signal inh	TWEAK-Fn14 inh	Peg3 promoter	HIF-2a block
Cc1c2c(cc3c1[nH]c1ccccc13)C=NCC2	4	-66	-27	-16	23	-7
CCCCOc1ccc2ccccc2c1C=O	-3	0	-66	-14	-154	-155
CC1(C)CC(=O)c2c(-c3cccs3)n[nH]c2C1	15	-22	34	55*	-20	1
Clc1ccccc1OCCCOc1cccc2cccnc12	-18	11	-22	-52	-308	-304
O=c1[nH]c(NCc2ccccc2)nc2c1CCC2	3	10	-7	-5	12	18
Cc1ccc2nc(-c3ccccc3)nn2c1	-10	-17	62*	94*	43	20
CNc1ccccc1C(=O)OCC(C)=O	-14	6	-6	5	13	6
O=C(CSc1nc2ccc([N+](=O)[O-])cc2[nH]1)NC1CCCCC1	-6	-4	6	20	16	8
CCn1cc(Cl)c(C(=O)N2N=C(c3ccc4ccccc4c3)CC2c2ccccc2O)n1 (stereo not given)	-5	15	43	72*	28	2
O=C(Nc1ccc(F)cc1)Nc1ccc2ccccc2n1	-6	2	-51	-30	-32	-112
O=S(=O)(NCc1cccs1)c1ccc(Br)cc1	21	5	-16	4	-29	-18
Cc1c(Cl)cccc1N/C(SCC(=O)N1CCCCCC1)=C(/C#N)c1nc2ccccc2s1	-65*	54*	15	7	45	36
Cc1nn(-c2ccccc2)c(Cl)c1/C=N/NC(=O)c1cccc(S(=O)(=O)N2CCCC2)c1	-26	29	7	62*	19	18
COc1ccc(N2c3ccccc3CN(Cc3ccccc3)[C@@H](C)[C@H]2Cc2c(C)cccc2C)cc1	.	.	.	.	.	2
Cc1ccc(/C=N/NC(=O)c2cccc(S(=O)(=O)N3CCOCC3)c2)o1	-2	6	-6	6	110*	5
CCN(CC)c1nc(C#N)nc(N(CC)CC)n1	-7	12	1	-1	4	17
COc1cccc(CNC(=O)c2cc3c(C)nc4ccccc4c3o2)c1	0	-27	44	52*	8	-15
NC(=O)c1ccc(Oc2ccc(Cl)cc2)c([N+](=O)[O-])c1	9	-5	-8	11	10	16
CCOCCc1nnc(NC(=O)C(CC)c2ccccc2)s1 (stereo not given)	6	2	-3	2	6	16
COc1ccc(C(=O)CSc2nc3[nH]ncc3c(=O)[nH]2)cc1	1	-1	-38	-26	-27	-30
O=C(c1ccccc1)c1coc2c1C(=O)c1ccccc1C2=O	5	52*	33	68*	-140	-114
COc1cc(CN2CCC(Cc3ccccc3)CC2)c([N+](=O)[O-])cc1OC	6	8	8	80*	21	22
Cc1cccc(-c2nc(S(=O)(=O)c3ccccc3)c(N3CCOCC3)o2)c1	-1	12	-7	2	15	17
Cc1ccc2c(c1C)-c1c(ccc(C)c1C)C(=O)C2=O	-53*	86*	61*	86*	95*	66*
O=C(NCc1ccc2c(c1)OCO2)c1ccccc1	13	-20	-5	-6	-15	-29
